# High-throughput results (PubChem BioAssay)
# Compounds with a hit are over-represented: about 4.8% of the library has one in this group of screens.
# hgDAF12 agonist = hgDAF-12 agonism, primary luciferase screen | AID 687014 | 370,000 compounds, 1.8% hits | HEK293 GAL4-hgDAF12 UAS-luciferase reporter, agonist luminescence; normalized to butyrate control | activation, % at 6.8 µM;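 active means activation above a cutoff set at the mean of all screened compounds plus 3 SD, cut at about 10% in these data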;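 further: 0% = DMSO wells and 100% = sodium butyrate wells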
# ssDAF12 agonist = activators of S. stercoralis DAF-12 nuclear receptor; activation, % at 6.8 µM; AID 652126; 370,000 compounds, 1% hits; HEK293 ssDAF-12/GRIP1 lit1-tk-luc reporter, luminescence; % of 3 µM dafachronic acid response;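 active means activation above the mean over all tested compounds plus 3 SD, cut at about 0.9% in these data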;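 further: 0% = DMSO-only wells and 100% = 3 µM delta7-dafachronic acid wells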
# DAX1 inh-1 = DAX1 (NR0B1) inhibition, primary screen; 370,000 compounds, 1.1% hits; inhibition, % at 6.8 µM; HEK293T StAR-luciferase reporter, SF-1/DAX-1 repression relief;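 active means inhibition above the mean over all tested compounds plus 3 SD, cut at about 3.6% in these data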;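 further: 0% = DAX-1 cells with DMSO and 100% = cells lacking DAX-1 with DMSO; higher inhibition means more luminescence from relief of DAX-1 repression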
# DAX1 inh-2 = inhibitors of human orphan nuclear receptor DAX1 (NR0B1). AID 504766. inhibition, % at 6.75 µM. P51843. HEK293 Gal4-DAX1 luciferase reporter, luminescence. 340,000 compounds, 0.99% hits;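 active means inhibition above the mean over all tested compounds plus 3 SD, cut at about 4.2% in these data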;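 further: 0% = DAX1-transfected cells with DMSO and 100% = empty-vector control cells with DMSO; inhibition shows as a rise in luminescence from relieved DAX1 repression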
# Target sequence (P51843 207-470 limits assumed): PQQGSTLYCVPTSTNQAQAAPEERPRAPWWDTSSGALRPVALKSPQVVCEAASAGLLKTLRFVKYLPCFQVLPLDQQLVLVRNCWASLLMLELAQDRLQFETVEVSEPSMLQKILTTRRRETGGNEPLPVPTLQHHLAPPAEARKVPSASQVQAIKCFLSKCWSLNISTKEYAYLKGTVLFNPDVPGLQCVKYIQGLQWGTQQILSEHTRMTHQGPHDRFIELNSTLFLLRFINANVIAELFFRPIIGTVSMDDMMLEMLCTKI
# hcDAF12 agonist = activates DAF-12 receptor from parasite H. contortus; HEK293 hcDAF-12 lit1-tk-luc reporter, luminescence; 0% DMSO, 100% Δ7-dafachronic acid; activation, % at 6.8 µM; AID 652067; 370,000 compounds, 1.4% hits;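 active means activation above the mean of all tested compounds plus 3 SD, cut at about 5.5% in these data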;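 further: 100% = response to 3 µM Δ7-dafachronic acid high control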
# SMARCA2 activ = activators of SMARCA2 function. MG213 cells, MMTV-luciferase reporter, dexamethasone, overnight. activation, % at 9.1 µM. 370,000 compounds, 1% hits. AID 652017; in the data active means activation above about 7.8%;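 further: 0% = vehicle wells and 100% = reference activator wells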
# An asterisk follows results filed as active; nt = no result shown.
SMILES,hgDAF12 agonist,ssDAF12 agonist,DAX1 inh-1,DAX1 inh-2,hcDAF12 agonist,SMARCA2 activ
CN1CC[C@@H]2CN(S(=O)(=O)c3ccccc3)[C@H](c3ccccc3Br)C[C@@H]21,-0.5,-0.2,-0.3,nt,-1.1,-1.0
c1cncc(CNc2cccc(-c3nc4ccccc4[nH]3)c2)c1,10.7*,-1.4,1.0,-0.7,3.8,4.8
CCOc1ccc(Nc2nc(-c3cccnc3)cs2)cc1,7.7,0.5,1.5,6.2*,3.7,6.2
CN(C)C(=O)c1ccc(-c2n[nH]c(=O)c3ccccc23)cc1,-0.6,-1.5,1.4,4.8*,0.3,-2.6
CC(C)CN1C(=O)[C@@]2(CC(=O)N(C)C2c2ccccc2)c2cc(-n3cc(CN(C)C)nn3)ccc21 (stereo partly drawn),-1.6,-1.4,0.3,nt,-0.4,-0.1
COc1ccc2cc(-c3cc(C(=O)OCC(=O)NC4CCS(=O)(=O)C4)c4ccccc4n3)ccc2c1 (stereo not drawn),15.4*,0.4,4.4*,-0.8,4.4,3.3
COc1cc(C)ccc1C(=O)N1CCC(Oc2cccnc2)CC1,3.4,-1.1,0.5,nt,-2.7,-3.1
COc1ccc(C(=O)CN2C(=O)c3ccccc3C2=O)cc1,2.2,1.5*,0.4,nt,0.3,0.1
COC(=O)CN1C(=O)C(O)(CC(=O)c2ccc(C)cc2)c2cc(Br)ccc21 (stereo not drawn),4.7,-0.9,-0.8,4.5*,-0.6,-2.1
CCCCOCCCNC(=O)C[C@H]1C[C@@]2(C(=O)OC)C(=C[C@H](C(C)(C)C)O[C@@H]2C)N(Cc2ccccc2)C1=O,0.6,-0.9,-1.1,nt,-0.1,-8.1
O=C(Nc1ccc(N2CCCC2)cc1)c1ccc(Br)cc1,-3.5,-0.5,0.0,2.1,-0.2,1.8
O=C(OCCCCOC(=O)c1ccccc1)c1ccccc1,-0.3,-1.1,0.1,-1.9,3.8,-0.9
CN(Cc1ccco1)C(=O)CN1C(=O)C2(OCCCO2)c2ccccc21,1.0,-0.8,1.6,nt,-0.8,-3.6
Cc1ccc(-c2onc3ccc(C=O)cc23)cc1,13.0*,0.2,1.4,-3.4,0.1,7.6
O=C(O)c1ccc(-c2ccccc2)[nH]c1=O,-2.1,-1.3,0.1,5.4*,-0.9,4.6
O=C(O)c1ccc(/C=N/N2CCN(c3ccccc3)CC2)cc1,10.0,-1.0,0.8,5.4*,1.6,1.8
Nn1c(SCC(=O)Nc2cc(C(F)(F)F)ccc2Cl)nnc1-c1n[nH]c2c1CCC2,2.1,-1.2,-0.7,nt,-1.9,-6.0
CCCn1nnc(NC(=O)c2ccc3ccccc3c2)n1,10.8*,-0.8,1.5,3.2,1.7,4.5
O=C(O)/C=C/c1ccc([N+](=O)[O-])o1,3.0,-1.5,-0.1,-0.1,-2.0,-3.7
C=C(CO)C1Cc2cc(C(C)=O)ccc2O1 (stereo not drawn),0.2,-1.3,-1.2,4.3*,0.0,0.0
O=C(CCNC(=O)c1ccccc1Cl)Nc1nc2ccccc2s1,8.9,0.6,3.1,1.9,6.4*,3.9
O=C(Cc1csc(Nc2nc(=S)[nH]c3ccccc23)n1)NCc1ccccc1Cl,6.8,1.2*,-0.6,0.3,5.9*,2.5
CCn1cnc2cc(NCc3ccc(Br)cc3)ccc21,2.9,-0.7,2.0,nt,4.8,1.1
CC(C)C(NC(=O)[C@H](Cc1ccccc1)NC(=O)OCc1ccccc1)P(=O)(O)OC(Cc1ccccc1)C(=O)O (stereo partly drawn),0.8,-0.8,nt,nt,-0.1,nt
C[C@H](NC(=O)OCc1ccccc1)P(=O)(O)O,-1.1,-0.7,-1.2,nt,-3.9,-0.1
O=C1c2cccc3c([N+](=O)[O-])ccc(c23)C(=O)N1O,0.8,-0.8,-0.6,0.7,-0.4,6.5
COC(=O)C1CN(C2CCCC2)CCS(=O)(=O)N1Cc1cn(Cc2ccccc2)nn1 (stereo not drawn),1.7,-1.7,-0.1,nt,0.1,0.1
O=S1(=O)c2ccc(N3CC[C@@H](O)C3)cc2O[C@H]2CCN1C2,2.5,0.2,-1.0,nt,-1.6,-0.4
COc1ccc(NC(=O)Nc2cc(C)ccc2F)cc1,10.3,-0.2,3.9*,1.4,2.0,3.2
COc1ccc(NC(=O)CSCC(=O)Nc2sccc2C#N)cc1,0.9,1.0*,0.2,-0.7,1.0,-0.5
